In PubChem BioAssay AID504334 (NMMLSC, 2011):
Where “and” joins values, the source holds several entries; their conditions need not be identical. Equal values may be shown once. A number with no mark means an inactive call.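 The calls were made as follows: active = response relative to DMSO over 150%; inconclusive = yeast strain with under 70 recorded events; inactive = the rest.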

Test: AGP1-GFP expression modulators, hit retest, confirmation, cell-based, flow cytometry, S. cerevisiae, cherry pick set 3 (AID 504334);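 also: median GFP fluorescence per well by flow cytometry over the all cells gate; ratio of sample to mean DMSO control signal so DMSO = 100% not 0%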
Details: S. cerevisiae AGP1-GFP strain, 3 h, at 10 µM, stronger effect = higher value

Structure (SMILES) | percent response vs DMSO
Cc1ccc(C(=O)/C=C/Nc2cccc(O)c2)cc1 | 96.8%
C/C(=N\NC(=O)c1ccccc1)c1ccccc1F | 105%
COCC(C)NC(=O)CCS(=O)(=O)c1nc(-c2ccc(OC)cc2)cc(C(F)(F)F)n1 (configuration not stated) | 98.4% and 101%
CCC(C)Nc1nc(N)c([N+](=O)[O-])c(Nc2cc(OC)ccc2OC)n1 (configuration not stated) | 98.8%
O=C(O)c1ccc2cccnc2c1O | 99.8%
COc1ccc(N/C=C/C(=O)c2ccc(Cl)cc2)cc1 | 98.1%
COc1ccc(OC)c2c(C)cc(C)nc12 | 97.1%
Cn1c(=O)c2c(n3cnnc13)-c1ccccc1CC21CCCC1 | 104%
CCCOCc1ccc(O)c2ncccc12 | 99.8%
CS(=O)(=O)c1nc(-c2ccc(F)cc2)cc(C(F)(F)F)n1 | 114%
O=C(Nc1ccccc1)ON=C1c2ccccc2-c2ccccc21 | 97.8%
COc1cccc2c(O)cc(=O)n(C)c12 | 99.1%
CN1CCN(C(=O)c2cc(COc3ccc(F)cc3Cl)on2)CC1c1ccccc1 (configuration not stated) | 101%
C[n+]1cccc2cccc([O-])c21 | 98.8%
CCc1c(C)nc2c(OC)cccc2c1Cl | 99.4%
COc1cccc(N/C=C/C(=O)c2ccc(C)cc2)c1 | 99.8%
CCN(CC)C(=O)Oc1ccnc2cc(Cl)ccc12 | 108%
OCCNc1ncnc2ccc(Br)cc12 | 101%
O=c1cc(C(F)(F)F)[nH]c2c(OC(F)(F)F)cccc12 | 99.4%
Cc1cccc(Nc2cc(=O)[nH]c(=O)[nH]2)c1C | 99.4%
Cc1cccc(C)c1Nc1ncnc(N)c1[N+](=O)[O-] | 102%
CS(=O)(=O)Oc1ccc(Br)c2cccnc12 | 96.4%
